Measured values reported in the antibiotic and cytotoxicity screens of Wong et al. (2023).
In all, about 39,000 compounds went through this assay and about 1,500 (3.8%) were called active. This is one part of a sample in which actives are shown more often than they occur.

test system: HSkMC (human skeletal muscle cells); experiment: cytotoxicity call (relative viability < 0.9); conditions: 10 µM

SMILES | cytotoxicity call
C[C@H](CO)N1C[C@H](C)[C@@H](CN(C)S(=O)(=O)c2cn(C)cn2)Oc2ccc(NC(=O)Cn3cnnn3)cc2C1=O | inactive
C[C@H](CO)N1C[C@H](C)[C@@H](CN(C)Cc2ccc(C(=O)Nc3ccccc3N)cc2)Oc2ccc(NC(=O)CCN3CCOCC3)cc2CC1=O | inactive
Cc1ccccc1S(=O)(=O)N(C)C[C@@H]1Oc2ccc(NC(=O)Nc3cccc(C(F)(F)F)c3)cc2CC(=O)N([C@@H](C)CO)C[C@@H]1C | active
C[C@@H]1CN([C@@H](C)CO)C(=O)c2cc(NC(=O)C3CC3)ccc2O[C@@H]1CN(C)C(=O)NC1CCCCC1 | inactive
C[C@H](CO)N1C[C@H](C)[C@H](CN(C)S(=O)(=O)c2ccc(-n3cccn3)cc2)OCc2cn(nn2)CCCC1=O | inactive
C[C@H](CO)N1C[C@H](C)[C@H](CN(C)Cc2ccc(Oc3ccccc3)cc2)Oc2ccc(NC(=O)Nc3cccc4ccccc34)cc2C1=O | active
C[C@@H]1CN([C@@H](C)CO)C(=O)c2cc(NC(=O)CCN3CCOCC3)ccc2O[C@@H]1CN(C)S(C)(=O)=O | inactive
C[C@@H]1CN([C@H](C)CO)S(=O)(=O)c2ccc(Br)cc2O[C@@H]1CN(C)S(=O)(=O)c1ccc(F)cc1 | inactive
CC(C)NC(=O)Nc1cccc2c1O[C@H](CN(C)Cc1ccc(C(=O)O)cc1)[C@H](C)CN([C@@H](C)CO)C2=O | inactive
COC(=O)C[C@](O)(CCCC(C)(C)O)C(=O)O[C@@H]1C(OC)=C[C@]23CCCN2CCc2cc4c(cc2[C@H]13)OCO4 | active
C[C@@H]1CCCCO[C@H](CN(C)C(=O)c2ccccc2)[C@@H](C)CN([C@H](C)CO)C(=O)c2cc(NC(=O)C3CCCCC3)ccc2O1 | inactive
COc1cc(C(=O)NCCCN2CCCN(CCCNC(=O)c3cc(OC)c(OC)c(OC)c3)CC2)cc(OC)c1OC | inactive
C[C@H]1CCCCO[C@@H](CN(C)C(=O)Nc2ccc3c(c2)OCO3)[C@@H](C)CN([C@@H](C)CO)C(=O)c2cc(NC(=O)c3ccncc3)ccc2O1 | inactive
CN1CCN(C(=O)C[C@H]2CC[C@@H]3[C@H](COC[C@H](O)CN3C(=O)Nc3ccc4c(c3)OCO4)O2)CC1 | inactive
CCCNC(=O)N1C[C@@H](C)[C@@H](OC)CN(C)C(=O)c2ccc(NS(=O)(=O)CC(F)(F)F)cc2OC[C@@H]1C | inactive
C[C@@H]1CN([C@@H](C)CO)C(=O)Cc2cc(NS(=O)(=O)c3ccccc3)ccc2O[C@H]1CN(C)Cc1ccc(-c2ccccc2)cc1 | inactive
Cc1ccc(S(=O)(=O)Nc2ccc3c(c2)C(=O)N([C@H](C)CO)C[C@@H](C)[C@@H](CN(C)S(C)(=O)=O)O3)cc1 | inactive
C[C@@H]1CN([C@H](C)CO)C(=O)c2cc(NC(=O)Nc3ccccc3)ccc2O[C@@H]1CN(C)Cc1ccc(Oc2ccccc2)cc1 | active
Cc1ccc(S(=O)(=O)Nc2ccc3c(c2)C(=O)N([C@H](C)CO)C[C@H](C)[C@H](CN(C)Cc2ccc(Cl)c(Cl)c2)OCCCC[C@H](C)O3)cc1 | inactive
C[C@H]1CN([C@@H](C)CO)C(=O)c2cc(NS(=O)(=O)c3ccccc3)ccc2O[C@H]1CN(C)CC1CC1 | inactive
C[C@H]1CN([C@@H](C)CO)C(=O)Cc2cc(NS(=O)(=O)c3cn(C)cn3)ccc2O[C@H]1CN(C)Cc1ccccc1 | inactive
Cc1c2oc3c(C)ccc(C(=O)N[C@@H]4C(=O)N[C@@H](C(C)C)C(=O)N5CCC[C@H]5C(=O)N(C)CC(=O)N(C)[C@@H](C(C)C)C(=O)O[C@@H]4C)c3nc-2c(C(=O)N[C@@H]2C(=O)N[C@@H](C(C)C)C(=O)N3CCC[C@H]3C(=O)N(C)CC(=O)N(C)[C@@H](C(C)C)C(=O)O[C@@H]2C)c(N)c1=O | inactive

SMILES | cytotoxicity call
C[C@@H]1CN([C@H](C)CO)C(=O)c2cc(NS(=O)(=O)c3ccc(F)cc3)ccc2O[C@H]1CN(C)Cc1ccc(Cl)c(Cl)c1 | active
Cc1noc(C)c1S(=O)(=O)Nc1ccc2c(c1)CC(=O)N([C@@H](C)CO)C[C@@H](C)[C@@H](CN(C)S(=O)(=O)c1ccccc1)O2 | inactive
C[C@@H]1CN([C@@H](C)CO)C(=O)Cc2cc(NC(=O)Nc3ccc(F)cc3)ccc2O[C@@H]1CN(C)CC1CCCCC1 | inactive
C[C@H](CO)N1C[C@H](C)[C@@H](CN(C)Cc2ccc(Oc3ccccc3)cc2)Oc2ccc(NS(=O)(=O)c3ccc(F)cc3)cc2CC1=O | inactive
C[C@@H]1CN([C@H](C)CO)C(=O)c2cccc(NS(=O)(=O)c3ccc(F)cc3)c2O[C@@H]1CN(C)C(=O)Nc1ccc(C(F)(F)F)cc1 | inactive
C=CCC[C@@H](Cc1ccc(F)cc1)C(=O)OC[C@@H](Cc1ccccc1)NC(=O)[C@H](CC=C)CC(=O)N(CCO)Cc1ccccc1 | inactive
COc1ccc(NC(=O)Nc2ccc3c(c2)C(=O)N([C@@H](C)CO)C[C@@H](C)[C@H](CN(C)Cc2ccc(C(=O)O)cc2)OCCCC[C@@H](C)O3)cc1 | inactive
C[C@@H]1CC[C@@]2(OC1)O[C@H]1C[C@H]3[C@H]4C[C@@H](O)[C@H]5C[C@@H](O[C@@H]6O[C@H](CO)[C@H](O[C@@H]7O[C@H](CO)[C@@H](O)[C@H](O[C@@H]8OC[C@@H](O)[C@H](O)[C@H]8O)[C@H]7O[C@@H]7O[C@H](CO)[C@@H](O)[C@H](O)[C@H]7O)[C@H](O)[C@H]6O)[C@H](O)C[C@]5(C)[C@@H]4CC[C@]3(C)[C@H]1[C@@H]2C | inactive
C[C@H](CO)N1C[C@H](C)[C@@H](CN(C)C(=O)Nc2ccc(C(F)(F)F)cc2)Oc2c(NC(=O)Nc3cccc4ccccc34)cccc2C1=O | active
C[C@@H]1CN([C@H](C)CO)C(=O)c2cc(NS(C)(=O)=O)ccc2O[C@@H](C)CCCCO[C@@H]1CN(C)Cc1ccncc1 | inactive
C[C@@H]1CN([C@@H](C)CO)C(=O)c2cc(NC(=O)Nc3ccc(C(F)(F)F)cc3)ccc2O[C@@H]1CN(C)CC1CCCCC1 | active
C=CC[C@H](CC(=O)N(CCO)Cc1ccccc1)C(=O)N[C@@H](COC(=O)[C@H](CC=C)CC(=O)OC(C)(C)C)Cc1c[nH]c2ccccc12 | inactive
C#CC1(O)CCC2C3CCC4=CC(=O)CCC4C3CCC21C (stereo unspecified) | inactive
CC(C)NC(=O)N(C)C[C@H]1Oc2ccc(NC(=O)c3ccncc3)cc2CC(=O)N([C@H](C)CO)C[C@H]1C | inactive
O=C(C[C@@H]1CC[C@H]2[C@@H](COC[C@@H](O)CN2C(=O)c2ccc3c(c2)OCO3)O1)NCCN1CCCCC1 | inactive
C[C@@H]1CN([C@H](C)CO)C(=O)c2cc(NS(=O)(=O)c3ccccc3)ccc2O[C@H]1CN(C)Cc1ccc(-c2ccccc2)cc1 | inactive
C=CC(=O)NCCCCNC(=O)C=C | inactive
O=C(O)C1CCC1 | inactive
C[C@@H]1CN([C@@H](C)CO)C(=O)c2cc(NS(=O)(=O)c3ccc(F)cc3)ccc2O[C@@H](C)CCCCO[C@H]1CN(C)C(=O)Nc1cccc2ccccc12 | inactive
COc1ccc(NC(=O)Nc2ccc3c(c2)C(=O)N([C@@H](C)CO)C[C@@H](C)[C@@H](CN(C)C(=O)Nc2cccc4ccccc24)O3)cc1 | active
COc1ccc2c3c([nH]c2c1)[C@H](CO)N(CC1CCCCC1)C[C@]13CN(C1)C(=O)Nc1cccc(c1)F | inactive
Cc1noc(C)c1S(=O)(=O)N(C)C[C@@H]1OCCCC[C@H](C)Oc2ccc(NC(=O)Nc3ccccc3)cc2C(=O)N([C@H](C)CO)C[C@H]1C | active

SMILES | cytotoxicity call
O=C(Nc1ccc(-c2nc3ccc(NC(=O)c4ccccc4[N+](=O)[O-])cc3[nH]2)cc1)c1ccccc1[N+](=O)[O-] | inactive
C[C@@H]1CCCCO[C@H](CN(C)C(=O)Nc2ccc(C(F)(F)F)cc2)[C@H](C)CN([C@H](C)CO)C(=O)c2cc(NS(=O)(=O)c3ccccc3)ccc2O1 | inactive
C[C@H]1CN([C@@H](C)CO)C(=O)c2cc(NC(=O)NC3CCCCC3)ccc2O[C@H]1CN(C)Cc1ccc(C(=O)Nc2ccccc2N)cc1 | inactive
COc1ccc(NC(=O)Nc2cccc3c2O[C@@H](CN(C)Cc2ccc(Oc4ccccc4)cc2)[C@@H](C)CN([C@H](C)CO)C3=O)cc1 | active
C[C@H]1CN([C@@H](C)CO)C(=O)c2c(c3ccccc3n2C)-c2ccccc2CO[C@@H]1CN(C)C(=O)Nc1cccc(Cl)c1Cl | active
C[C@@H]1CN([C@H](C)CO)C(=O)c2cc(NC(=O)Nc3ccccc3)ccc2O[C@H]1CN(C)Cc1ccc(-c2ccccc2)cc1 | inactive
C[C@H](CO)N1C[C@H](C)[C@@H](CN(C)Cc2ccc(Cl)c(Cl)c2)Oc2ccc(NS(=O)(=O)c3ccc(F)cc3)cc2CC1=O | inactive
C[C@@H]1CN([C@@H](C)CO)C(=O)c2cc(NC(=O)Nc3ccc(C(F)(F)F)cc3)ccc2O[C@@H]1CN(C)Cc1ccc2c(c1)OCO2 | active
COc1ccc(NC(=O)Nc2ccc3c(c2)C(=O)N([C@H](C)CO)C[C@@H](C)[C@@H](CN(C)Cc2ccc(C(=O)O)cc2)OCCCC[C@H](C)O3)cc1 | inactive
C[C@@H]1CCCCO[C@@H](CN(C)C(=O)Nc2ccc(C(F)(F)F)cc2)[C@H](C)CN([C@H](C)CO)C(=O)c2cc(NC(=O)Cc3ccccc3)ccc2O1 | inactive
C[C@H]1CN([C@@H](C)CO)C(=O)c2ccccc2-c2ccccc2CO[C@@H]1CN(C)Cc1ccccc1C(F)(F)F | active
Nc1ccccc1C(=O)C[C@H](N)C(=O)O | inactive
C[C@@H]1CCCCO[C@H](CN(C)C(=O)c2ccncc2)[C@@H](C)CN([C@@H](C)CO)C(=O)c2cc(NC(=O)NC3CCCCC3)ccc2O1 | inactive
C[C@@H]1CN([C@H](C)CO)C(=O)c2cccc(NC(=O)Nc3ccc(C(F)(F)F)cc3)c2O[C@@H]1CN(C)C(=O)Nc1ccc(C(F)(F)F)cc1 | active
CN(C)CCCNC(=O)C[C@@H]1C=C[C@@H](NC(=O)Cc2cccnc2)[C@H](CO)O1 | inactive
C[C@@H]1CCCCO[C@@H](CN(C)C(=O)Cc2ccccc2)[C@H](C)CN([C@@H](C)CO)C(=O)c2cc(NS(=O)(=O)c3ccc(Cl)cc3)ccc2O1 | inactive
Cc1ccc(S(=O)(=O)Nc2ccc3c(c2)CC(=O)N([C@@H](C)CO)C[C@H](C)[C@@H](CN(C)Cc2ccc(C(F)(F)F)cc2)O3)cc1 | active
COCC(=O)Nc1ccc2c(c1)OC[C@@H](C)N(Cc1ccccc1OC)C[C@@H](C)[C@@H](OC)CN(C)C2=O | inactive
C[C@H](CO)N1C[C@H](C)[C@@H](CN(C)S(=O)(=O)c2ccc(Cl)cc2)OCc2cn(nn2)CCCC1=O | inactive
C[C@@H]1CN([C@H](C)CO)C(=O)c2cc(NC(=O)Nc3ccc(C(F)(F)F)cc3)ccc2O[C@@H](C)CCCCO[C@H]1CN(C)S(=O)(=O)c1ccc(F)cc1 | inactive
CCC(C)n1ncn(-c2ccc(N3CCN(c4ccc(OCC5COC(Cn6cncn6)(c6ccc(Cl)cc6Cl)O5)cc4)CC3)cc2)c1=O.Cl.Cl (stereo unspecified) | inactive
COc1ccc(NC(=O)N(C)C[C@@H]2Oc3c(NC(=O)Nc4cccc5ccccc45)cccc3C(=O)N([C@@H](C)CO)C[C@@H]2C)cc1 | inactive
